Among the data in PubChem BioAssay (NCI) are growth inhibition values, retold here.

The nature of assay [1]: NCI Yeast Anticancer Drug Screen. Data for the rad50 strain (AID 155).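 Note: 0% = growth of vehicle-only cultures of the same strain.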 As to conditions: S. cerevisiae rad50 strain growth inhibition; at 50.0 µM; active compounds read high. The gist of the method:
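Genetically altered yeast (DNA repair pathway); compound treatment; growth inhibition vs vehicle ctrl.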

The nature of assay [2]: NCI Yeast Anticancer Drug Screen. Data for the mec2-1 strain (AID 157). As to conditions: S. cerevisiae mec2-1 strain, at 50.0 µM, active compounds read high. The gist of the method: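 Using mec2-1 yeast: add compound, measure growth, express inhibition versus vehicle-treated cultures.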
A short description of assay [3]: NCI Yeast Anticancer Drug Screen. Data for the sgs1 mgt1 strain (AID 161).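 Note: 0% = growth of cultures given vehicle only.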 As to conditions: S. cerevisiae sgs1 mgt1 strain, at 50.0 µM, active compounds read high. The method in brief: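 This yeast growth screen uses a strain with defined DNA-repair lesions; compound-treated growth is compared with vehicle-treated growth.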
Assay [4] can be described thus: NCI Yeast Anticancer Drug Screen. Data for the cln2 rad14 strain (AID 165).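 Note: 0% = growth equal to vehicle treated cultures.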 As to conditions: S. cerevisiae cln2 rad14 strain, at 50.0 µM, active compounds read high. The method in brief: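 Yeast strain cln2 rad14, bearing defects in cell cycle control and DNA repair, serves as the test system; values reflect growth inhibition compared with vehicle.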
The nature of assay [5]: NCI Yeast Anticancer Drug Screen. Data for the bub3 strain (AID 167). As to conditions: S. cerevisiae bub3 mutant strain, at 50.0 µM, active compounds read high. The gist of the method:
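Yeast carrying a defined mutation is treated with each compound, and growth is compared with that of vehicle-exposed cells to give inhibition.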

Assay [6] is described as follows: NCI Yeast Anticancer Drug Screen. Data for the mlh1 rad18 strain (AID 175). As to conditions: S. cerevisiae mlh1 rad18 strain growth inhibition; at 50.0 µM; active compounds read high. The gist of the method: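 Steps: expose repair-defective yeast to compound; measure growth; express inhibition against vehicle-treated controls.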

The panel holds about 79,000 compounds, 15% with a hit somewhere; the sample as a whole holds those more often. Values without a mark were called inactive. Activity calls are given as the source filed them. Cut-off read from the data, not from the text of the source: active = growth inhibition above about 70%; inactive = the rest.

Turning to `CCCCCCCOCC(=O)OC`, the growth inhibition in assay [1] is 3.6%; in assay [2] it was -0.7%; in assay [3], 2%; in assay [4], -21.2%; in assay [5] it was 10.2%; in assay [6], 1.45%.

In the case of `CCOC(=O)C1=NN(c2ccccc2)C(=O)/C1=C\N1C(=O)/C(=C/c2cccc(OC)c2O)SC1=S`, the growth inhibition in assay [1] was 30.5%; in assay [2], 8.55%; in assay [3] it was 31.6%; in assay [4], 20.4%; in assay [5], -0.35%; in assay [6], 21.6%.

As for `CC1NC(C(=O)O)Cc2cc(O)c(O)cc21` (stereo unspecified), the growth inhibition was -21.2% in assay [1]; -36.6% in assay [2]; -30.8% in assay [3]; 5.35% in assay [4]; -34.8% in assay [5]; -49.2% in assay [6].

Take `Clc1cc(OC2C3CC4CC(C3)CC2C4)nc(Cl)n1` (stereo unspecified): the growth inhibition in assay [1] is 8.45%; in assay [2], 1.45%; in assay [3], 27.7%; in assay [4], -1.1%; in assay [5] it was 16.3%; in assay [6] it was 65.8%.

For `CCOC(C)=N`, the growth inhibition in assay [1] was 3.1%; in assay [2], -29.4%; in assay [3], 7.3%; in assay [4], -6.85%; in assay [5], -9.7%; in assay [6], 3.35%.

`COc1ccc(N=c2nc3n4c(c(Br)cc(Br)c4n2)NC(C(Br)(Br)Br)=N3)cc1`: the growth inhibition in assay [1] was 1.7%; in assay [2], 1.2%; in assay [3], 6.25%; in assay [4], -15.3%; in assay [5], 4.35%; in assay [6] it was 41.1%.

Turning to `O=[N+]([O-])c1cccc(-c2csc(NNC3=NC/C(=C/c4ccc5c(c4)OCO5)S3)n2)c1`, the growth inhibition in assay [1] is 33.5%; in assay [2], -7.9%; in assay [3], 33%; in assay [4], -33.5%; in assay [5], 23.6%; in assay [6], 22.1%.

With `CNC(=S)N/N=C(C)\C=N/Nc1ccc(Br)cc1`, the growth inhibition is 46.4% in assay [1]; 14.1% in assay [2]; 34.7% in assay [3]; -18.9% in assay [4]; 21.2% in assay [5]; 25.9% in assay [6].

Turning to `O=[N+]([O-])c1cccc(N=Cc2ccccc2)c1`, the growth inhibition in assay [1] was 7.25%; in assay [2] it was 12.9%; in assay [3], -7.4%; in assay [4], 8.15%; in assay [5], 13.8%; in assay [6] it was 6.05%.

On to `O=[N+]([O-])c1ccc(NC2CCCCC2)nc1`, for which the growth inhibition in assay [1] is 14%; in assay [2] it was -9.85%; in assay [3] it was 13.9%; in assay [4], 7.65%; in assay [5], 42.6%; in assay [6], -1.55%.

For `Cc1nc2[nH]cc(-c3ccccc3)c2c(=N)n1-c1ccc(F)cc1`, the growth inhibition is -7.45% in assay [1]; 0.8% in assay [2]; -11.2% in assay [3]; -23.1% in assay [4]; -7.6% in assay [5]; 0.55% in assay [6].

For `Cc1ccc(N(C(=O)CC(=O)NN)C(=O)c2ccccc2Cl)cc1`, the growth inhibition is -12.4% in assay [1]; -13.6% in assay [2]; -8.25% in assay [3]; 27% in assay [4]; 4% in assay [5]; -5.9% in assay [6].

For the compound `Cn1cnc2c1S(=O)(=O)NCN2`, the growth inhibition in assay [1] was 10.7%; in assay [2], 3.15%; in assay [3] it was -8.6%; in assay [4] it was -3.2%; in assay [5] it was 19.9%; in assay [6] it was 6.7%.

Regarding `C=CCNC(=O)/C=C/C(=O)O`, the growth inhibition was -8.15% in assay [1]; 6.85% in assay [2]; 0.35% in assay [3]; 4.45% in assay [4]; 12.5% in assay [5]; 6.15% in assay [6].

As for `O=C1OCC(c2ccccc2)(c2ccccc2)C(=O)N1O`, the growth inhibition is 18.4% in assay [1]; -2.1% in assay [2]; 3.95% in assay [3]; 13.2% in assay [4]; 5.65% in assay [5]; 16.5% in assay [6].

`CNCC(OC)OC`: the growth inhibition in assay [1] is 5.3%; in assay [2], -29.8%; in assay [3], 4.85%; in assay [4], 16.1%; in assay [5], 0%; in assay [6] it was 11.2%.

Regarding `Oc1ccc2ccc3[nH]cnc3c2c1`, the growth inhibition in assay [1] was -22.5%; in assay [2], -25.4%; in assay [3], -9%; in assay [4] it was 2.1%; in assay [5], -8.9%; in assay [6] it was 0.15%.

For `CC(C)C(O)(c1ccccc1)C(O)(c1ccccc1)C(C)C` (stereo unspecified), the growth inhibition in assay [1] is 99.5% (active); in assay [2], 99.6% (active); in assay [3], 99.5% (active); in assay [4], 99% (active); in assay [5], 99.5% (active); in assay [6] it was 99.5% (active).

For `CN(C)/N=C1/CCCCC1C(O)(c1ccccc1)c1ccccc1` (stereo unspecified), the growth inhibition in assay [1] was -20.7%; in assay [2] it was -19.8%; in assay [3], -15.4%; in assay [4], -73.3%; in assay [5] it was -58.8%; in assay [6] it was -10.7%.

`CC(=O)Oc1ccc(C2(c3ccc(OC(C)=O)cc3)C(=O)Nc3ccccc32)cc1`: the growth inhibition is -11.2% in assay [1]; -16.3% in assay [2]; -5.85% in assay [3]; -0.65% in assay [4]; 20.8% in assay [5]; -4.65% in assay [6].

On to `N#CCCOC1C(OCCC#N)C(OCCC#N)C(OCCC#N)C(OCCC#N)C1OCCC#N` (stereo unspecified), for which the growth inhibition is -14.2% in assay [1]; -23.1% in assay [2]; 8% in assay [3]; 17.7% in assay [4]; 28.2% in assay [5]; 16.1% in assay [6].
